Data as given in PubChem BioAssay (NCATS).
Inconclusive results are not listed. The source made the active and inactive calls. Calls come from the whole dose curve; as a rule, active = well fitted curve in the direction sought with a large enough effect; inconclusive = small, poorly fitted or top-dose-only effect, or another doubt; inactive = no such curve, though single readings can be large; an effect the other way counts as inactive or inconclusive.

Legend:
[1] = biological target: Glutathione peroxidase 1 (Homo sapiens) (UniProt P07203); assay: Primary qHTS Assay for Inhibitors of Recombinant Selenoprotein Glutathione Peroxidase 1 (GPX1) (AID 1845191); note: nearly all actives have a fitted effect of over 65% in size; for activity, negative = inhibition: % is set by controls: 0 for no effect and ±100 for the full control effect
How it was run: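 NADPH consumption tracked by fluorescence at 340/450 nm between t=0 and t=15 min, room temperature. Final mix: 10 nM GPX1, 100 nM glutathione reductase, 1 mM GSH, 0.5 mM NADPH, 0.5 mM cumene hydroperoxide, 0.01% BSA; 30 min compound–enzyme preincubation.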

[2] = biological target: Phospholipid hydroperoxide glutathione peroxidase GPX4 (Homo sapiens) (UniProt P36969); assay: Primary qHTS Assay for Inhibitors of Recombinant Selenoprotein Glutathione Peroxidase 4 (GPX4) (AID 1845192); note: nearly all actives have a fitted effect of over 65% in size; for activity change, negative = inhibition: series mostly up to about 50 µM; % is set by controls: 0 for no effect and ±100 for the full control effect
How it was run: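 NADPH consumption followed by fluorescence at 340/450 nm, t=0 and after 15 min at room temperature. Reaction started with cumene hydroperoxide (0.5 mM final) after 30 min compound–GPX4 preincubation; final 200 nM GPX4, 100 nM GR, 1 mM GSH, 0.5 mM NADPH.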

[3] = biological target: Luciferin 4-monooxygenase (Photinus pyralis) (UniProt P08659); assay: Primary firefly luciferase (FLuc) qHTS assay for identification of artifact compounds. (AID 1845220); note: nearly all actives have a fitted effect of over 60% in size;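 for activity change, negative = inhibition: series mostly up to about 54 µM; plate controls were DMSO vehicle for no effect and no enzyme for full effect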
How it was run: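 Compounds sat 15 min at room temperature with 10 uM luciferin and 10 uM ATP (pH 7.6 Tris acetate). Firefly luciferase (10 nM final) was then added, and luminescence was read 5 min later. Data normalized to no-enzyme and DMSO controls were Hill-fitted.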

[4] = system: Nanoluciferase (engineered Oplophorus gracilirostris luciferase); assay: Primary Nanoluciferase (NLuc) qHTS assay for identification of artifact compounds. (AID 1845222);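 note: series mostly up to about 54 µM; 0% = DMSO and -100% = no enzyme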
How it was run: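 Luminescence from secreted NLuc (filtered, 1:55-diluted S16 cell medium) read 5 min after Nano-Glo substrate; compounds preincubated 15 min, RT. Hill fits of inhibition normalized to DMSO and no-enzyme.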

[5] = Primary redox qHTS assay for identification of artifact compounds. (AID 1845223);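 note: 0% = DMSO and 100% = reference compound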
How it was run: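 Redox-cycling detection via DTT (250 uM final) oxidation coupled to Amplex Red (25 uM)/HRP (250 mU/mL) in HBSS. 15 min preincubation plus 30 min after DTT, room temperature. Ex/Em 525/598 nm; 4-parameter Hill fit against DMSO and 10 uM DA3003.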

[6] = Primary fluorescence-based thiol-reactive (MSTI) qHTS assay for identification of artifact compounds. (AID 1845221); note: potency is the fitted concentration of half-maximal effect; nearly all actives have a fitted effect of over 65% in size
How it was run: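 qHTS titration of compound; 4 uM MSTI, PBS pH 7.4, 2% DMSO; 1 h RT, dark; fluorescence 525/598 nm; normalized to Acetyl-MSTI and MSTI; 4-parameter Hill fit.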

Chain of Glutathione peroxidase 1 (Homo sapiens) (P07203 whole entry, looked up): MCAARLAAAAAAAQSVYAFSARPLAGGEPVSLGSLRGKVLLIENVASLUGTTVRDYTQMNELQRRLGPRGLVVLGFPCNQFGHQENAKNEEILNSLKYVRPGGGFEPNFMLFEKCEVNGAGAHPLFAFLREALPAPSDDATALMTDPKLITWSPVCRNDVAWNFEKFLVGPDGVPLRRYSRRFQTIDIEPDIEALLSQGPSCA
Chain of Phospholipid hydroperoxide glutathione peroxidase GPX4 (Homo sapiens) (P36969 whole entry, looked up): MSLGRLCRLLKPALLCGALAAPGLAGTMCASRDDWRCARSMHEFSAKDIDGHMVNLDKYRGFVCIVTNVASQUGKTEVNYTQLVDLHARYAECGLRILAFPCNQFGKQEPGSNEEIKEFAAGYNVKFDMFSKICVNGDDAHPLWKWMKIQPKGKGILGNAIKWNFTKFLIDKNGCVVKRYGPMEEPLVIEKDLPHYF

CC1(C)CC[C@]2(C(=O)O[C@@H]3O[C@H](CO)[C@@H](O)[C@H](O)[C@H]3O)CC[C@]3(C)C(=CCC4[C@@]5(C)C[C@@H](O)[C@H](O)C(C)(C)C5CC[C@]43C)C2[C@@H]1O (stereo not given in full)
inactive: Potency [1] | Potency [2] | Potency [3] | Potency [4] | Potency [5]

COC(=O)C1=C2Nc3ccccc3C23CCN2CCCC(C(C)O)(C1)C23 (stereo not given)
inactive: Potency [1] | Potency [2] | Potency [3] | Potency [4]

C/C=C1\[C@H](O[C@@H]2O[C@H](CO)[C@@H](O)[C@H](O)[C@H]2O)OC=C2C(=O)OCCc3ccc(O)c(c3)Oc3ccc(cc3)CCOC(=O)C[C@H]21
inactive: Potency [1] | Potency [2] | Potency [3] | Potency [4]

O=C(OC1C=C(CO)C2C(OC3OC(CO)C(O)C(O)C3O)OC=CC12)c1ccc(O)cc1 (stereo not given)
inactive: Potency [1] | Potency [2] | Potency [3] | Potency [4] | Potency [5]

CC(C)=CCC/C(C)=C/Cc1ccc(O)c(C2OC(=O)c3cc(C(=O)O)cc(O)c32)c1O (stereo not given)
inactive: Potency [1] | Potency [2] | Potency [3] | Potency [4]

C/C=C/C1=CC2=C(CO1)C(=O)C(C)(O)C(OC(=O)c1c(C)cc(OC)cc1O)C2 (stereo not given)
inactive: Potency [1] | Potency [2] | Potency [3] | Potency [4]

COc1c(/C=C/C(C)(C)O)ccc2c1C(=O)OCc1cc(C)cc(O)c1O2
inactive: Potency [1] | Potency [2] | Potency [3] | Potency [4]

CO[C@H]1C[C@@H]2CC[C@@H](C)[C@@](O)(O2)C(=O)C(=O)N2CCCC[C@H]2C(=O)O[C@H]([C@H](C)C[C@H]2CC[C@@H](OP(C)(C)=O)[C@H](OC)C2)CC(=O)[C@H](C)/C=C(\C)[C@@H](O)[C@@H](OC)C(=O)[C@H](C)C[C@H](C)/C=C/C=C/C=C/1C
inactive: Potency [1] | Potency [2] | Potency [3] | Potency [4]

C[C@@H]1O[C@@H](O[C@H]2[C@H](O)[C@@H](O)[C@H](O[C@H]3[C@H](O[C@H]4CC[C@@]5(C)C(=CC[C@@H]6C5CC[C@]5(C)[C@@H]7[C@H](C[C@@H]65)O[C@]5(CC[C@@](C)(CO[C@@H]6O[C@H](CO)[C@@H](O)[C@H](O)[C@H]6O)O5)[C@H]7C)C4)O[C@H](CO)[C@@H](O)[C@@H]3O)O[C@@H]2CO)[C@H](O)[C@H](O)[C@H]1O (stereo not given in full)
inactive: Potency [1] | Potency [2] | activity change, negative = inhibition [3] -0.0839% [at 11.6 µM] | activity, negative = inhibition [4] 1.75% [at 11.6 µM]

CC1CC(O)/C=C/C(O)C(O)CC(=O)Cc2c(Cl)c(O)cc(O)c2C(=O)O1 (stereo not given)
inactive: Potency [1] | Potency [2] | Potency [3] | Potency [4] | Potency [5]

CC(=O)OC/C=C(\C)C(CC1C(C)=C(OC(C)=O)C(=O)C2C(C)(C)C(O)CCC12C)OC(C)=O (stereo not given)
inactive: Potency [1] | Potency [2] | Potency [3] | Potency [4]

CC(C)(O)/C=C/C1=CC(=O)[C@@](C)(O)C[C@H]1O
inactive: Potency [1] | Potency [2] | Potency [3] | Potency [4] | Potency [5]

Cc1ccc(C(=O)N(CCCN)C(c2oc3cc(Cl)ccc3c(=O)c2Cc2ccccc2)C(C)C)cc1 (stereo not given)
inactive: Potency [1] | Potency [2] | Potency [3] | Potency [4]

CC(O)/C=C/C1OC(=O)CC1Nc1ccc(C(=O)O)cc1 (stereo not given)
inactive: Potency [1] | Potency [2] | Potency [3] | Potency [4]

CC1C(=O)OCC2=CCN3CCC(OC(=O)C(C)(O)C1(C)O)C23 (stereo not given)
inactive: Potency [1] | Potency [2] | Potency [3] | Potency [4] | Potency [5]

COc1cc(C(=O)OC[C@H]2O[C@@H](Oc3ccccc3/C=C/C(=O)O)[C@H](O)[C@@H](O)[C@@H]2O)cc(OC)c1OC
inactive: Potency [1] | Potency [2] | Potency [3] | Potency [4]

COc1cc(N)c(Cl)cc1C(=O)NC[C@@H]1CCN2CCC[C@@H]12
inactive: Potency [1] | Potency [2] | Potency [3] | Potency [4]

CC(=O)CC1CCC(C(C)C(=O)OCC(O)CO)O1 (stereo not given)
inactive: Potency [1] | Potency [2] | Potency [3] | Potency [4]

C=CC(=O)Nc1cc(Nc2ncc(Cl)c(-c3c[nH]c4ccccc34)n2)c(OC)cc1N(C)CCN(C)C
inactive: Potency [1] | Potency [2] | Potency [3] | Potency [4]

CC1(C)CC[C@]2(C(=O)O[C@@H]3O[C@H](CO)[C@@H](O)[C@H](O)[C@H]3O)CC[C@]3(C)C(=CCC4[C@@]5(C)C[C@@H](O)[C@H](O)[C@@](C)(CO)C5CC[C@]43C)C2[C@@H]1O (stereo not given in full)
active: Potency [6] 3.16 µM
inactive: Potency [1] | Potency [2] | Potency [3] | Potency [5]

C/C=C/C(O)C1OC(=O)CC1Nc1ccc(C(=O)O)cc1 (stereo not given)
inactive: Potency [1] | Potency [2] | Potency [3] | Potency [4]

CC(=O)c1ccc2c(c1)C(O)C(C(C)(C)O)O2 (stereo not given)
inactive: Potency [1] | Potency [2] | Potency [3] | Potency [4] | Potency [5]

CC1(C)C=CN2C(=O)C3=CCCN3C(=O)[C@@H]2C[C@@]12Nc1ccccc1C2=O
inactive: Potency [1] | Potency [2] | Potency [3] | Potency [4]

C[C@@H]1C(=O)OC[C@H]2C(C(=O)O)=C[C@@H]3CC(C)(C)C[C@]312
inactive: Potency [1] | Potency [2] | Potency [3] | Potency [4] | Potency [5]

C[C@@H]1CC[C@]2(C(=O)O)CC[C@]3(C)C(=CCC4[C@@]5(C)C[C@@H](O)[C@H](O)[C@@](C)(CO)C5CC[C@]43C)C2[C@]1(C)O (stereo not given in full)
inactive: Potency [1] | Potency [2] | Potency [3] | Potency [4]

CC(O)CCC1C(CO[C@@H]2O[C@H](CO)[C@@H](O)[C@H](O)[C@H]2O)CC(O)CC1(C)C (stereo not given in full)
inactive: Potency [1] | Potency [2] | Potency [3] | Potency [4]

CC1=C(C(=O)O[C@@H]2O[C@H](COC3OCC(O)C(O)C3O)[C@@H](O)[C@H](O)[C@H]2O)C(C)(C)CCC1 (stereo not given in full)
inactive: Potency [1] | Potency [2] | Potency [3] | Potency [4]

CC(CO)C1CCC2(C)CC3C(CO)CC(O)C3C(C)(O)C/C=C/12 (stereo not given)
inactive: Potency [1] | Potency [2] | Potency [3] | Potency [4]
